Calls of active or inactive are those of the source. How the source made its calls: active means hit-call score of the fitted dose curve at least 0.9, where 1 is the maximum; inactive means score below 0.9.

Data on 40 compounds can be found in PubChem BioAssay (EPA / NIEHS).

The experiment can be described thus: ATG_NRF2_ARE_CIS: Attagene CIS-FACTORIAL HepG2 Assay for human Nuclear Factor Erythroid 2 Related Factor 2 (NFR2) response to Antioxidant Response Elements (ARE) (AID 2282992). The following applies: HepG2 Attagene ARE/NRF2 reporter, transcription factor activity; actives raise or lower the signal. On the procedure: ATG_CIS is a cell-based, multiplexed-readout assay that uses HepG2, a human liver cell line, with measurements taken at 24 hours after chemical dosing in a 24-well plate.ATG_NRF2_ARE_CIS is one of 52 assay component(s) measured or calculated from the ATG_CIS assay. It is designed to make measurements of mRNA induction, a form of inducible reporter, as detected with fluorescence intensity signals by Reverse transcription polymerase chain reaction (RT-PCR) and Capillary electrophoresis technology.Data from the assay component ATG_NRF2_ARE_CIS was analyzed into 1 assay endpoint. This assay endpoint, ATG_NRF2_ARE_CIS, was analyzed with bidirectional fitting relative to DMSO as the negative control and baseline of activity. Using a type of inducible reporter, measures of mRNA for gain or loss-of-signal activity can be used to understand the reporter gene at the transcription factor-level as they relate to the gene NFE2L2. Furthermore, this assay endpoint can be referred to as a primary readout, because this assay has produced multiple assay endpoints where this one serves a reporter gene function. To generalize the intended target to other relatable targets, this assay endpoint is annotated to the dna binding intended target family, where the subfamily is basic leucine zipper.
Human liver HepG2 cells are transiently transfected with multiple reporter transcription units (MRTUs) in 6-well plates using FuGene 6 reagent (Roche; 3 ml FuGene/1 mg DNA). The MRTU constructs are regulated by a cis-regulating element (promoter). […] A major difference between the CIS and TRANS system is that in CIS activities of endogenous TFs are measured, whereas the TRANS assay evaluates changes in activities of exogenous, chimeric NR-Gal4 proteins. […] At the end of 24 hour incubation, total RNA was isolated using TriZol reagent (Invitrogen). The isolated RNA is then reverse-transcribed using oligo(dT) primer and Mo-MLV reverse transcriptase (Invitrogen) with DNAse I (Ambion) treatment for 30 min. The one-tenth of the produced cDNA was amplified by PCR using Taq DNA polymerase (Invitrogen) and two reporter sequence-specific primers. The PCR products were fluorescently labeled by primer extension with 6-arboxyfluorescein (6-FAM) 5'-labeled reporter sequence-specific primer (2 min at 95 C, 20 s at 68 C and 10 min at 72 C) and these products were digested with 5U of HpaI (New England Biolabs) for 2h at 37 C. The fragments were purified using Qiaquick PCR columns (Qiagen), analyzed on an ABI 3130xL genetic analyzer (Applied Biosystems) with peak positions identified by using a set of X-rhodamine (ROX)-labeled MapMarker1000 molecular weight standards (BioVentures). The raw capillary electrophoresis data was processed using Attagraph software (Attagene).
With `O=C(O)CCC(F)(F)C(F)(F)C(F)(F)C(F)(F)C(F)(F)C(F)(F)C(F)(F)F`, the AC50 was 94.9 µM (active).

In the case of `CSc1ccc(O)cc1C`, the call was inactive.

`O=C(O)C(F)(F)OC(F)(F)C(F)(F)OC(F)(F)C(F)(F)OC(F)(F)F`: the AC50 is 37.8 µM (active).

Regarding `CCN=c1cc2oc3cc(NCC)c(C)cc3c(-c3ccccc3C(=O)OCC)c-2cc1C`, the concentration at half-maximal activity (AC50) is 0.132 µM (active).

For `C=C(C)CCCC`, the result was inactive.

With `OC(O)C(F)(F)C(F)(F)F`, the AC50 was 93.6 µM (active).

For `CCOC(=O)CCC(C)=O`, the compound was called inactive.

As to `N#Cc1ccccc1O`, the outcome was inactive.

`Cc1ccc([N+](=O)[O-])c(C)c1`: the outcome was inactive.

On to `COC(F)(C(F)F)C(F)(F)F` (stereo not given), for which the compound was called inactive.

With `O=C(Cl)c1ccc(Cl)cc1Cl`, the result was inactive.

Turning to `NCC(F)(F)C(F)(F)C(F)(F)C(F)(F)C(F)(F)C(F)(F)C(F)(F)C(F)(F)F`, the result was inactive.

As for `CCn1c2ccccc2c2ccccc21`, the AC50 was 157 µM (active).

With `CCOCN(C(=O)CS(=O)(=O)O)c1c(C)cccc1CC`, the outcome was inactive.

Take `Cc1cnccn1`: the outcome was inactive.

As to `OCCCc1cccnc1`, the compound was called inactive.

Regarding `CCC(Cc1c(I)cc(I)c(N)c1I)C(=O)O` (stereo not given), the AC50 is 47 µM (active).

In the case of `CC(C)=CCCC(C)O` (stereo not given), the compound was classed as inactive.

For the compound `Cc1ccc(S(=O)(=O)C(I)I)cc1`, the AC50 is 15.9 µM (active).

Consider `CCCCCCCCn1sc(Cl)c(Cl)c1=O`, for which the AC50 was 6.58 µM (active).

Take `NC(=O)C(F)(F)C(F)(F)C(F)(F)C(F)(F)C(N)=O`: the compound was classed as inactive.

`O=C(O)C(F)(F)C(F)(F)C(F)(F)C(F)(F)C(F)(F)C(F)(F)C(F)F`: the AC50 is 100 µM (active).

Consider `CC(=O)CCC(C)C`, for which the call was inactive.

In the case of `CN(C)C(C)(C)CO`, the outcome was inactive.

`OCC(O)CC(F)(F)C(F)(F)C(F)(F)C(F)(F)C(F)(F)C(F)(F)C(F)(F)C(F)(F)F` (stereo not given): the call was inactive.

Turning to `Cc1ccc2c(c1)OCC(=O)CO2`, the compound was called inactive.

`O=S(=O)(Cl)C(F)(F)C(F)(F)C(F)(F)C(F)(F)C(F)(F)C(F)(F)C(F)(F)C(F)(F)F`: the AC50 is 70.3 µM (active).

For the compound `O=S(=O)(O)CCC(F)(F)C(F)(F)C(F)(F)C(F)(F)F`, the compound was called inactive.

As to `O=S(=O)(OCC(F)(F)F)C(F)(F)C(F)(F)C(F)(F)C(F)(F)F`, the AC50 is 45.6 µM (active).

Take `Nc1cccnc1N`: the AC50 was 17.9 µM (active).

For `Nc1c(Br)cc([N+](=O)[O-])cc1Br`, the AC50 was 27.4 µM (active).

On to `CC(=O)c1ccccc1N`, for which the result was inactive.

As to `OCCCCC(F)(F)C(F)(F)C(F)(F)C(F)(F)F`, the outcome was inactive.

`CC(C)(C)c1cc(CCC(=O)OCC(COC(=O)CCc2cc(C(C)(C)C)c(O)c(C(C)(C)C)c2)(COC(=O)CCc2cc(C(C)(C)C)c(O)c(C(C)(C)C)c2)COC(=O)CCc2cc(C(C)(C)C)c(O)c(C(C)(C)C)c2)cc(C(C)(C)C)c1O`: the result was inactive.

Regarding `COCCC(=O)OC`, the call was inactive.

As to `Nc1cc([N+](=O)[O-])cc(Cl)c1O`, the call was inactive.

`O=C1C=CC(=O)N1c1ccc(Cc2ccc(N3C(=O)C=CC3=O)cc2)cc1`: the AC50 was 33.4 µM (active).

Consider `CCOC(=O)CC(=O)C(F)(F)C(F)(F)F`, for which the compound was called inactive.

For the compound `NC(=O)C(F)(F)C(F)(F)C(F)(F)F`, the call was inactive.

Take `CCc1cc(Cc2cc(CC)c(N)c(CC)c2)cc(CC)c1N`: the AC50 was 1.62 µM (active).

Usually AC50 stands for the midpoint of the concentration-response curve, whichever way the signal moves.
